This is one part of a sample in which the strongest signals are shown more often than they occur.
Columns and labels:
Test in all cases: glycan array binding signal (z-score within array); higher = stronger binding
Settings in all cases: glycan notation: IUPAC condensed, linker removed
[1] = target: Ara(a1-5)Ara(a1-5)Ara(a1-5)Ara(a1-5)Ara(a1-5)Ara
Procedure, shortened: (§1)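 Negative Z-scores can be read as non-binding. The Z-score is calculated within each array and then averaged across arrays of one protein sequence at different concentrations or buffers and across linkers. Arrays, 3228 in all, were curated from the Consortium for Functional Glycomics database and kept only where the protein sequence was available.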

[2] = target: Fuc(a1-2)Gal(b1-3)GlcNAc(b1-3)Gal(b1-4)Glc
Procedure, shortened: as §1

[3] = target: Gal(b1-3)GlcNAc(b1-3)[Gal(b1-4)GlcNAc(b1-6)]Gal(b1-4)Glc
Procedure, shortened: as §1

[4] = target: Gal(b1-4)GlcNAc(b1-3)[Gal(b1-4)GlcNAc(b1-6)]Gal(b1-4)GlcNAc(b1-3)[Gal(b1-4)GlcNAc(b1-6)]Gal(b1-4)GlcNAc(b1-3)[Gal(b1-4)GlcNAc(b1-6)]Gal(b1-4)GlcNAc(b1-3)[Gal(b1-4)GlcNAc(b1-6)]Gal(b1-4)GlcNAc(b1-3)Gal(b1-4)Glc
Procedure, shortened: as §1

[5] = target: Gal3S(b1-3)[Fuc(a1-4)]GlcNAc(b1-3)Gal(b1-4)Glc
Procedure, shortened: as §1

[6] = target: Gal3S(b1-4)GlcNAc(b1-3)Gal
Procedure, shortened: as §1

[7] = target: Glc(a1-2)Glc(a1-3)Glc(a1-3)Man(a1-2)Man(a1-2)Man(a1-3)[Man(a1-3)[Man(a1-6)]Man(a1-6)]Man(b1-4)GlcNAc
Procedure, shortened: as §1

[8] = target: Glc(a1-3)Glc
Procedure, shortened: as §1

[9] = target: Glc(a1-3)Glc(a1-3)Man(a1-2)Man(a1-2)Man(a1-3)[Man(a1-3)[Man(a1-6)]Man(a1-6)]Man(b1-4)GlcNAc
Procedure, shortened: as §1

[10] = target: Glc(a1-3)Man(a1-2)Man(a1-2)Man(a1-3)[Man(a1-2)Man(a1-3)[Man(a1-2)Man(a1-6)]Man(a1-6)]Man(b1-4)GlcNAc(b1-4)GlcNAc
Procedure, shortened: as §1

[11] = target: Glc(a1-6)Glc
Procedure, shortened: as §1

[12] = target: Glc(a1-6)Glc(a1-6)Glc(a1-6)Glc
Procedure, shortened: as §1

[13] = target: Glc(a1-6)Glc(a1-6)Glc(a1-6)Glc(a1-6)Glc
Procedure, shortened: as §1

[14] = target: Glc(a1-6)Glc(a1-6)Glc(a1-6)Glc(a1-6)Glc(a1-6)Glc
Procedure, shortened: as §1

[15] = target: Glc(b1-4)Glc(b1-4)Glc(b1-4)Glc(b1-4)Glc(b1-4)Glc
Procedure, shortened: as §1

[16] = target: GlcA3S(b1-3)Gal
Procedure, shortened: as §1

[17] = target: GlcNAc(b1-3)[GlcNAc(b1-6)]Gal(b1-4)GlcNAc(b1-3)[GlcNAc(b1-6)]Gal(b1-4)GlcNAc(b1-3)Gal(b1-4)Glc
Procedure, shortened: as §1

[18] = target: HexA(a1-3)GalNAc6S(b1-4)GlcA(b1-3)GalNAc6S
Procedure, shortened: as §1

[19] = target: Man(a1-2)Man
Procedure, shortened: as §1

[20] = target: Man(a1-3)[Man(a1-6)]Man(b1-4)GlcNAc(b1-4)GlcNAc
Procedure, shortened: as §1

[21] = target: Man(b1-4)GlcNAc
Procedure, shortened: as §1

[22] = target: Man6P(a1-3)Man(a1-3)Man(a1-3)Man(a1-2)Man
Procedure, shortened: as §1

[23] = target: Neu5Ac(a2-3)Gal(b1-3)GalNAc(b1-4)[Neu5Ac(a2-3)]Gal(b1-4)Glc
Procedure, shortened: as §1

[24] = target: Neu5Ac(a2-3)Gal(b1-3)[Fuc(a1-4)]GlcNAc
Procedure, shortened: as §1

[25] = target: Neu5Ac(a2-3)Gal(b1-3)[Fuc(a1-4)]GlcNAc(b1-3)Gal(b1-4)Glc
Procedure, shortened: as §1

[26] = target: Neu5Ac(a2-8)Neu5Ac
Procedure, shortened: as §1

[27] = target: Neu5Ac9Ac(a2-6)Gal(b1-4)GlcNAc
Procedure, shortened: as §1

[28] = target: 3dGal(b1-3)[Fuc(a1-4)]Glc
Procedure, shortened: as §1

[29] = target: Fuc(a1-3)[3dGal(b1-4)]Glc
Procedure, shortened: as §1

[30] = target: Fuc(a1-3)[Gal(b1-4)]GlcNAc(b1-3)Gal(b1-4)Glc
Procedure, shortened: as §1

[31] = target: Fuc(a1-3)[Gal6S(b1-4)]GlcNAc(b1-3)Gal(b1-4)Glc
Procedure, shortened: as §1

[32] = target: Gal(a1-6)Glc
Procedure, shortened: as §1

[33] = target: Gal(b1-4)Glc
Procedure, shortened: as §1

[34] = target: Gal(b1-4)GlcNAc(b1-2)Man(a1-3)[Man(a1-6)]Man(b1-4)GlcNAc(b1-4)GlcNAc
Procedure, shortened: as §1

[35] = target: Gal(b1-4)GlcNAc(b1-3)[Fuc(a1-3)[Gal(b1-4)]GlcNAc(b1-6)]Gal(b1-4)Glc
Procedure, shortened: as §1

[36] = target: Glc(a1-4)Glc(a1-4)Glc(a1-4)Glc(a1-4)Glc(a1-4)Glc(a1-4)Glc(a1-4)Glc
Procedure, shortened: as §1

[37] = target: Glc(a1-4)Glc(a1-4)Glc(a1-4)Glc(a1-4)Glc(a1-4)Glc(a1-4)Glc(a1-4)Glc(a1-4)Glc(a1-4)Glc
Procedure, shortened: as §1

[38] = target: Glc(a1-4)Glc(a1-4)Glc(a1-4)Glc(a1-4)Glc(a1-4)Glc(a1-4)Glc(a1-4)Glc(a1-4)Glc(a1-4)Glc(a1-4)Glc(a1-4)Glc
Procedure, shortened: as §1

[39] = target: Glc(a1-4)Glc(a1-4)Glc(a1-4)Glc(a1-4)Glc(a1-4)Glc(a1-4)Glc(a1-4)Glc(a1-4)Glc(a1-4)Glc(a1-4)Glc(a1-4)Glc(a1-4)Glc
Procedure, shortened: as §1

[40] = target: Glc(a1-6)Glc(a1-6)Glc
Procedure, shortened: as §1

[41] = target: Glc(b1-3)Glc(b1-3)Glc(b1-3)Glc
Procedure, shortened: as §1

[42] = target: Glc(b1-6)Glc
Procedure, shortened: as §1

[43] = target: GlcA(b1-3)Gal(b1-4)Glc
Procedure, shortened: as §1

[44] = target: GlcNAc(b1-2)[GlcNAc(b1-4)]Man(a1-3)[GlcNAc(b1-2)[GlcNAc(b1-4)][GlcNAc(b1-6)]Man(a1-6)][GlcNAc(b1-4)]Man(b1-4)GlcNAc(b1-4)GlcNAc
Procedure, shortened: as §1

[45] = target: GlcNAc(b1-3)[GlcNAc(b1-6)]Gal
Procedure, shortened: as §1

[46] = target: GlcNAc(b1-4)GlcNAc(b1-4)GlcNAc(b1-4)GlcNAc(b1-4)GlcNAc(b1-4)GlcNAc
Procedure, shortened: as §1

[47] = target: Kdn(a2-3)Gal(b1-3)GlcNAc(b1-3)Gal(b1-4)Glc
Procedure, shortened: as §1

[48] = target: Kdn(a2-3)Gal(b1-4)[Fuc(a1-3)]GlcNAc(b1-3)Gal
Procedure, shortened: as §1

[49] = target: Man(a1-3)Man
Procedure, shortened: as §1

[50] = target: Man(a1-3)Man(b1-4)GlcNAc
Procedure, shortened: as §1

[51] = target: Man(b1-4)Man(b1-4)Man(b1-4)Man(b1-4)Man(b1-4)Man
Procedure, shortened: as §1

[52] = target: Neu5Ac(a2-3)Gal(b1-3)GlcNAc(b1-3)[Fuc(a1-3)[Gal(b1-4)]GlcNAc(b1-6)]Gal(b1-4)Glc
Procedure, shortened: as §1

[53] = target: Neu5Ac(a2-3)Gal(b1-4)Glc
Procedure, shortened: as §1

[54] = target: Neu5Ac(a2-3)Gal(b1-4)[Fuc(a1-3)]GlcNAc(b1-6)Gal(b1-4)Glc
Procedure, shortened: as §1

[55] = target: Neu5Ac(a2-3)Gal6S(b1-4)[Fuc(a1-3)]GlcNAc(b1-3)Gal(b1-4)Glc
Procedure, shortened: as §1

[56] = target: Neu5Ac(a2-6)Gal(b1-3)GlcNAc(b1-3)[Fuc(a1-3)[Gal(b1-4)]GlcNAc(b1-6)]Gal(b1-4)Glc
Procedure, shortened: as §1

[57] = target: Neu5Ac(a2-8)Neu5Ac(a2-8)Neu5Ac(a2-3)Gal(b1-4)Glc
Procedure, shortened: as §1

[58] = target: Neu5Ac9Me(a2-3)Gal(b1-4)Glc
Procedure, shortened: as §1

[59] = target: Neu5Gc(a2-6)Gal(b1-4)GlcNAc(b1-2)Man(a1-3)[Neu5Gc(a2-6)Gal(b1-4)GlcNAc(b1-2)Man(a1-6)]Man(b1-4)GlcNAc(b1-4)GlcNAc
Procedure, shortened: as §1

[60] = target: Xyl(b1-2)[Man(a1-3)][Man(a1-6)]Man(b1-4)GlcNAc(b1-4)[Fuc(a1-3)]GlcNAc
Procedure, shortened: as §1

B1: Malectin (Xenopus laevis), Q6INX3 (protein)
chain: SGLADKVIWAVNAGGESHVDVHGIHYRKDPLEGRVGRASDYGMKLPILRSNPEDQVLYQTERYNEDSFGYDIPIKEEGEYVLVLKFAEVYFAQSQQKVFDVRVNGHTVVKDLDIFDRVGHSTAHDEIIPISIKKGKLSVQGEVSTFTGKLSVEFVKGYYDNPKVCALFIMKGTADDVPMLQPHPGLE
glycan array binding signal (z-score) [1]: -0.069
glycan array binding signal (z-score) [2]: -0.068
glycan array binding signal (z-score) [3]: -0.075
glycan array binding signal (z-score) [4]: -0.066
glycan array binding signal (z-score) [5]: -0.076
glycan array binding signal (z-score) [6]: -0.076
glycan array binding signal (z-score) [7]: 0.052
glycan array binding signal (z-score) [8]: 0.041
glycan array binding signal (z-score) [9]: 8.46
glycan array binding signal (z-score) [10]: -0.171
glycan array binding signal (z-score) [11]: -0.214
glycan array binding signal (z-score) [12]: 0.133
glycan array binding signal (z-score) [13]: 0.876
glycan array binding signal (z-score) [14]: 1.32
glycan array binding signal (z-score) [15]: -0.198
glycan array binding signal (z-score) [16]: -0.074
glycan array binding signal (z-score) [17]: -0.076
glycan array binding signal (z-score) [18]: -0.074
glycan array binding signal (z-score) [19]: -0.076
glycan array binding signal (z-score) [20]: -0.072
glycan array binding signal (z-score) [21]: -0.075
glycan array binding signal (z-score) [22]: -0.075
glycan array binding signal (z-score) [23]: -0.076
glycan array binding signal (z-score) [24]: -0.076
glycan array binding signal (z-score) [25]: -0.076
glycan array binding signal (z-score) [26]: -0.073
glycan array binding signal (z-score) [27]: -0.073

B2: ZG16p (Homo sapiens), O60844 (protein)
chain: ARSSSYSGEYGGGGGKRFSHSGNQLDGPITALRVRVNTYYIVGLQVRYGKVWSDYVGGRNGDLEEIFLHPGESVIQVSGKYKWYLKKLLFVTDKGRYLSFGKDSGTSFNAVPLHPNTVLRFISGRSGSLIDAIGLHWDVYPSSCSRC
glycan array binding signal (z-score) [28]: -0.327
glycan array binding signal (z-score) [29]: -0.025
glycan array binding signal (z-score) [30]: -0.178
glycan array binding signal (z-score) [31]: -0.328
glycan array binding signal (z-score) [32]: -0.272
glycan array binding signal (z-score) [33]: -0.133
glycan array binding signal (z-score) [34]: -0.273
glycan array binding signal (z-score) [35]: -0.328
glycan array binding signal (z-score) [8]: 2.88
glycan array binding signal (z-score) [36]: 1.93
glycan array binding signal (z-score) [37]: 1.95
glycan array binding signal (z-score) [38]: 4.4
glycan array binding signal (z-score) [39]: 2.82
glycan array binding signal (z-score) [40]: 0.475
glycan array binding signal (z-score) [41]: 0.797
glycan array binding signal (z-score) [42]: 2.7
glycan array binding signal (z-score) [43]: -0.328
glycan array binding signal (z-score) [44]: -0.42
glycan array binding signal (z-score) [45]: 0.435
glycan array binding signal (z-score) [46]: -0.328
glycan array binding signal (z-score) [47]: -0.328
glycan array binding signal (z-score) [48]: -0.328
glycan array binding signal (z-score) [49]: 2.78
glycan array binding signal (z-score) [50]: 2.31
glycan array binding signal (z-score) [51]: -0.328
glycan array binding signal (z-score) [52]: -0.328
glycan array binding signal (z-score) [53]: -0.276
glycan array binding signal (z-score) [54]: -0.328
glycan array binding signal (z-score) [55]: -0.328
glycan array binding signal (z-score) [56]: -0.328
glycan array binding signal (z-score) [57]: -0.328
glycan array binding signal (z-score) [58]: -0.328
glycan array binding signal (z-score) [59]: -0.282
glycan array binding signal (z-score) [60]: -0.369
